Reference: PubChem BioAssay AID1481 (The Scripps Research Institute Molecular Screening Center, 2009)
Where “and” joins values, the source holds several entries; their conditions need not be identical. Identical values can stand only once. About 920 (0.42%) of roughly 220,000 compounds were called active. Many of the other results were omitted from the sample, so actives are more common in it than they were. Unmarked numbers belong to inactive results. Rule as the data show it: active = inhibition above about 15%; inactive = the rest.

The compounds below were run against Transitional endoplasmic reticulum ATPase (Homo sapiens) (UniProt P55072) (assay: inhibitors of human p97 ATPase, primary screen, biochemical (AID 1481;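 also: 0% = DMSO vehicle and 100% = wells lacking enzyme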)). Details: recombinant p97 ATPase, Kinase-Glo ATP luminescence, 3 h; at 8 µM; active compounds read high.
Sequence of Transitional endoplasmic reticulum ATPase (Homo sapiens) (P55072 whole entry, looked up): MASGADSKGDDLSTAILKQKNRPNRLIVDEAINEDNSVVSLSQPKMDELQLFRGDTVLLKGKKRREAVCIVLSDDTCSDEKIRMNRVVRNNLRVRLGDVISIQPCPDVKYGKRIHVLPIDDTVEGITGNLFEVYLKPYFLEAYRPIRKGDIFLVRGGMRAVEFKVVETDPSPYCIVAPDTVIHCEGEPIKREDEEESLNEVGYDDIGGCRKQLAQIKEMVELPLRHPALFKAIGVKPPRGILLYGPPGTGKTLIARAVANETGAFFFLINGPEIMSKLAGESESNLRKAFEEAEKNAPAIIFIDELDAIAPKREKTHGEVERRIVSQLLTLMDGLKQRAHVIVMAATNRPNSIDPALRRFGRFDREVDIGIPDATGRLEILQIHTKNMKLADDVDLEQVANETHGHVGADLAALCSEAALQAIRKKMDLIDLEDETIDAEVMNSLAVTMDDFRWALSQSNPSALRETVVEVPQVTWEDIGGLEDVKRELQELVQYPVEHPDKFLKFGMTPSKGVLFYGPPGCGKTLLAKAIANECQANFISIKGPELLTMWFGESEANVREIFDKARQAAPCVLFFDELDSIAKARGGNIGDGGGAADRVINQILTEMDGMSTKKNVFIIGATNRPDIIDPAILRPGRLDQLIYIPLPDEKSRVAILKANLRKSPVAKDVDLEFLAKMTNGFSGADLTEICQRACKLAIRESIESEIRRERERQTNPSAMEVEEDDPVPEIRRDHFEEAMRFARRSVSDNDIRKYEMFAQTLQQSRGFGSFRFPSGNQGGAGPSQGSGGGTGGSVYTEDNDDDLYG

| SMILES | inhibition |
| --- | --- |
| CCOC(=O)C(C)n1cnc2sc(C)c(C)c2c1=O (stereo not given) | -1.18% |
| C=CCNC(=O)CSc1nc2scc(-c3ccco3)c2c(=O)n1CC=C | 6.86% |
| Nc1nnnn1/N=C/c1cc([N+](=O)[O-])ccc1O | 1.03% |
| Cc1[nH][nH]c(=O)c1C(c1ccc(-c2ccc(Cl)cc2)o1)c1c(C)[nH][nH]c1=O | 18.4% (active) |
| Cn1cccc1/C=N/NC(=O)CNc1cccc2ccccc12 | 3.45% |
| CCOc1ccc(C(c2c(C)[nH][nH]c2=O)c2c(C)[nH][nH]c2=O)cc1OCC | -3.3% |
| Cc1cc(C)c2cc(CN(Cc3cccs3)Cc3nnnn3CC3CCCO3)c(=O)[nH]c2c1 (stereo not given) | -6.18% |
| O=C(c1ccc(OC2CCN(C(=O)c3cccnc3)CC2)cc1)N1CCCCCC1 | -2.04% |
| CCC(=O)OCCNc1nc(-c2ccccc2)nc2ccccc12 | 4.18% |
| Cn1c(=O)c2c(-c3cccc(Br)c3)c(C#N)c(N)nc2n(C)c1=O | 0.09% |
| COc1ccc(NC(=S)Nc2ccccc2Cl)cn1 | 2.95% |
| O=C(NCCc1ccccn1)c1cccnc1Oc1ccc(Cl)cc1 | -3.2% |
| Cc1cc2nc3c(=O)n(Cc4ccccc4)c(=O)[nH]c3nc2cc1N | 8% |
| Cc1ccc2c(c1)NCC(C(=O)NC1CCC(C)CC1)O2 (stereo not given) | 18.4% (active) |
| O=C(Nc1nnc(CCN2CCCCC2)s1)c1cccc(Cl)c1 | 2.22% |
| Cc1ccc(/C=N/NC(=O)COc2ccccc2-c2ccccc2)cc1 | -5.12% |
| COc1ccccc1N1CCN(C(=O)C(=O)N/N=C/c2ccccc2F)CC1 | 0.1% |
| CN1CCC(=NNC(=O)c2ccc(N(Cc3ccc(Cl)cc3)S(C)(=O)=O)cc2)CC1 | -1.22% |
| Cc1ccc(NC2(C#N)C(=O)Nc3ccccc32)cc1 (stereo not given) | 2.18% |
| CC(=O)Nc1ccc(S(=O)(=O)Nc2ccc(-c3ccc4nnc(C)n4n3)cc2)cc1 | 0.45% |
| [O-][n+]1onc2c1CCc1[nH]c(-c3ccccc3)nc1-2 | 37.3% (active) |
| C=CCn1c(N)c(C(=O)OCC(C)C)c2nc3ccccc3nc21 | 21.5% (active) |
| O=C(NNC(=S)Nc1ccccc1)c1cccc(S(=O)(=O)N2CCOCC2)c1 | 15.6% (active) |
| Nc1ccc2nc3c(=O)[nH]c(=S)[nH]c3nc2c1 | 39.2% (active) |

| SMILES | inhibition |
| --- | --- |
| O=C(N/N=C/c1ccccc1O)/C(=C/c1ccccc1)CCO | 2.01% |
| O=C1N=C(N2CCc3ccccc3C2)S/C1=C\c1ccc(O)cc1 | 0.81% |
| COc1ccc2c(c1)C(=C(C#N)C#N)C(=O)N2CCc1ccccc1 | 20.6% (active) |
| CC(C)/C=N/NC(=O)c1cc(Br)ccc1O | -3.39% |
| COc1cc(C(=O)Nn2c(O)c(C3=c4ccccc4=NC3=O)sc2=S)ccc1O | 4.86% |
| Cc1c(NC(=O)CN2C(=O)C(=O)N(Cc3ccccc3)C2=O)c(=O)n(-c2ccccc2)n1C | 1.04% |
| Cc1ccc(Cn2c(SCC(=O)N/N=C/c3ccccc3OCC(=O)O)nc3ccccc32)cc1 | -13.9% |
| CCN(CC)CCNC(=O)CCCCCn1c(=O)[nH]c2cc(C(=O)OC)ccc2c1=O | 15% (active) |
| C/C(CC(=O)Nc1ccc(Cl)cc1)=N\NC(=O)C(=O)NCCO | 2.21% |
| CCC1(CC)NC(=O)N(CC(=O)OCC(=O)NC(=O)c2ccccc2)C1=O | -0.8% |
| COc1ccc(C(C(=O)NC2CCCCC2)N(C(=O)CCl)c2ccccc2Cl)cc1 (stereo not given) | -0.41% |
| Cc1cc(Nc2ccc(N3CCOCC3)cc2)c2cccc(C)c2n1 | 4.03% |
| C=CCNC(=S)NNC(=O)c1cc(Cl)ccc1OC | 2.04% |
| O=C(/C=C/Nc1ccc(S(=O)(=O)Nc2cnc3ccccc3n2)cc1)c1cccnc1 | 1.02% |
| CC1CCCN(C(C(=O)Nc2ccc(C(C)C)cc2)c2ccc3c(c2)OCO3)C1 (stereo not given) | 15.3% (active) |
| COc1ccc([N+](=O)[O-])cc1N(CC(O)CN(CC(C)C)CC(C)C)S(=O)(=O)c1ccc(C)cc1 (stereo not given) | -15% |
| O=C(c1cccc(S(=O)(=O)N2CCOCC2)c1)N1CCOCC1 | 0.28% |
| COC(=O)CNc1nc(Cl)nc(N2CCC(C)CC2)n1 | -3.6% |
| Cc1nn(Cc2ccccc2)c2c1C(c1ccccc1)C(C#N)=C(N)O2 (stereo not given) | 10.6% |
| CCOC(=O)N1CCC(NC(=O)COc2cc(=O)n(C)c3ccccc23)CC1 | -0.15% |
| CCc1nc2sc3c(Cl)ncnc3c2c2c1CCCC2 | 6.87% |
| COc1ccc2c(c1)CCc1cn3ncc(C#N)c3nc1-2 | 7.2% |
| Cc1cc(C)c(NC(=O)CN2C(=O)NC(Cc3ccccc3)C2=O)c(C)c1 (stereo not given) | -0.65% |
| CCN(c1ccccc1)S(=O)(=O)c1ccc2[nH]c(=O)[nH]c2c1 | 5.66% |

| SMILES | inhibition |
| --- | --- |
| O=C(CN1CCN(c2ccc(O)cc2)CC1)Nc1cc(S(=O)(=O)N2CCOCC2)ccc1Cl | 6.43% |
| O=C(c1[nH]ncc1-c1ccc(Cl)cc1)C1CO1 (stereo not given) | 18.1% (active) |
| S=C(Cc1ccc(Cl)cc1)N1CCOCC1 | -3.61% |
| CC(C)CNC(=O)/C=C/C(=O)O | 1.63% and 0.6% |
| CC1(C)CC(N2CCN(C(c3ccccc3)c3ccccc3)CC2)=CC(=[N+]2CCCCC2)C1 | -4.13% |
| Cc1[nH][nH]c(=O)c1C(c1ccc2c(c1)OCO2)c1c(C)[nH][nH]c1=O | -1.45% |
| O=C(NC(=O)N1CCOCC1)c1ccccc1 | 5.31% |
| COCCNc1nc2nonc2nc1N(C)Cc1ccc(C)cc1 | -0.9% |
| COc1cc(C(F)(F)F)c(C(=O)N(C)c2ccc(Cl)cc2)cn1 | -1.66% |
| O=[N+]([O-])c1cc([N+](=O)[O-])c2cccnc2c1O | -0.5% |
| COc1ccc(NC(=O)/C(Cl)=C(/Cl)S(=O)Cc2ccc(C)cc2)cn1 (stereo not given) | 10.7% |
| COc1ccccc1CNC(=O)COc1ccc(C)nc1[N+](=O)[O-] | 0.97% |
| CCN(c1ccccc1)S(=O)(=O)c1ccc(N)cc1 | 21.5% (active) |
| Cc1nc2cccnc2nc1C | 5.4% |
| NS(=O)(=O)c1ccc(NC(=O)COC(=O)c2c3c(nc4ccccc24)/C(=C\c2ccc4c(c2)OCO4)CCC3)cc1 | -1.8% |
| CCC(C)CN1CCC(CO)(Cc2ccccc2Cl)CC1 (stereo not given) | -5.42% |
| Cc1ccc(NC(=O)NC2CCCCC2)cc1S(=O)(=O)N1CCOCC1 | 1.18% |
| Nn1c(SCC(=O)Nc2nccs2)nncc1=O | 3.78% |
| CCOC(=O)c1nnn(-c2nc(OC)nc(N(C)C)n2)c1-c1ccccc1 | -0.37% |
| Cc1ccccc1-n1c(C)cc(/C=C2\NC(=O)NC2=O)c1C | -1.59% |
| Cc1cccc2cc(CN(Cc3nnnn3Cc3ccccc3)C3CCCC3)c(=O)[nH]c12 | 1.15% |
| Fc1ccccc1/C=C1\CCCC2=C1Nc1ncnn1C2c1ccccc1F (stereo not given) | 3.82% |
| O=C(OCC1O[C@@H](OC(=O)c2cc(O)c(O)c(O)c2)[C@@H](OC(=O)c2cc(O)c(O)c(O)c2)[C@@H](OC(=O)c2cc(O)c(O)c(O)c2)[C@@H]1OC(=O)c1cc(O)c(O)c(O)c1)c1cc(O)c(O)c(O)c1 (stereo not given in full) | 67% (active) |
| C=CCn1c(SCc2csc(C)n2)nc2scc(-c3ccc(C)o3)c2c1=O | 3.29% |

| SMILES | inhibition |
| --- | --- |
| COc1ccc(C(=O)O/N=C(\N)Cc2ccc(Cl)cc2Cl)cc1OC | -0.33% |
| Cn1c(=NC(=O)c2ccc3c(c2)OCCO3)sc2cc(S(C)(=O)=O)ccc21 | -0.6% |
| CC1CCC(NC(=O)C2c3ccccc3C(=O)N2Cc2ccc3c(c2)OCO3)CC1 (stereo not given) | -6.03% |
| O=C(/C=C/c1ccc(Cl)c([N+](=O)[O-])c1)c1ccc(O)cc1 | 19.3% (active) |
| CS(=O)(=O)N1CCC(C(=O)N2CCN(c3ccccc3)CC2)CC1 | 1.55% |
| COc1ccccc1C(=O)Nc1nc2nc(-c3ccccc3)cc(=O)n2[nH]1 | 14.8% (active) |
| Cn1c(SCC(=O)C(C)(C)C)nnc1-c1ccccn1 | -4.36% |
| CCOc1c(Br)cc(/C=C2\C(=O)N(CCC#N)N=C2C)cc1OC | 26.9% (active) |
| Cc1cc(C)c2c(n1)nn1c(N3CCN(c4cccc(Cl)c4)CC3)cc(C)nc21 | -0.34% |
| COc1ccccc1NC(=O)c1cc(Cl)nc2ccccc12 | 5.78% |
| CCOc1cc(/C=N/O)cc(Br)c1OC | 7.25% |
| O=C(N/N=C/c1ccc([N+](=O)[O-])o1)c1cccc(S(=O)(=O)N2CCOCC2)c1 | -1.08% |
| Cc1cc(C)c2cc(CN(Cc3nnnn3Cc3ccc(F)cc3)C3CCCC3)c(=O)[nH]c2c1 | 28.6% (active) |
| Cc1ccc2nc(-c3ccc(NC(=O)c4cccnc4)cc3)oc2c1 | -7.59% |
| C#CCN1C(=O)C(O)(CC(=O)c2cc(OC)ccc2OC)c2ccccc21 (stereo not given) | 4.75% |
| Cc1ccc(C(C[N+](=O)[O-])c2c(C)cc3ccccn23)cc1 (stereo not given) | -4.06% |
| COC(=O)c1scc(C)c1NC(=O)CSc1ccc(Cl)cc1 | -1.74% |
| NC(N)=N/N=C/c1ccc(OCc2ccc(Cl)cc2Cl)cc1 | 17.6% (active) |
| O=C1N(c2ccc(Cl)cc2)C(c2ccc(Cl)cc2)N2CCCN12 (stereo not given) | 4.79% |
| N#CC1=C(N)Oc2[nH]c(=S)[nH]c(=O)c2C12C(=O)Nc1ccccc12 (stereo not given) | 20.7% (active) |
| CCC1C=C(c2ccccc2)C=CN=C1N(CC)CC (stereo not given) | -5.24% |
| CC(C(=O)O)n1cnc2sc3c(c2c1=O)CCCC3 (stereo not given) | 19.5% (active) |
| NC(=O)Cc1ccc2c(c1)[nH]c1ccccc12 | 2.82% |
